Reference: PubChem BioAssay
Activity calls are given as the source filed them.

How the values were obtained:
[1] = probe aShh binding to arrayed compounds – biochemical, biotinylated probe, 635/667 nm fluorescence, primary screen (AID 1114); conditions: small-molecule microarray, higher = more signal;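 further: probe is biotin-labelled aShh protein from a stem cell growth factor screen; measures binding of labelled protein to compounds printed on the slide; score merges feature fluorescence at 667 nm with signal-to-noise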
[2] = probe aNog binding to arrayed compounds – biochemical, biotinylated probe, 635/667 nm fluorescence, primary screen (AID 1115); conditions: small-molecule microarray, higher = more signal;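 further: probe is biotinylated aNog protein used at 0.15 µg/mL for 1 h at 4 C; z-score combines 667 nm fluorescence of each spot with its signal to noise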
[3] = molecular target: Torsin-1A-interacting protein 1 (Homo sapiens) (UniProt Q5JTV8); assay: compound microarray binding of lysate hLAP1 – cell lysate, small-molecule microarray, COS7 lysate, 635/667 nm fluorescence, primary screen (AID 1116); conditions: 635 nm fluorescence, higher = more signal
Torsin-1A-interacting protein 1 (Homo sapiens), sequence (Q5JTV8 whole entry, looked up): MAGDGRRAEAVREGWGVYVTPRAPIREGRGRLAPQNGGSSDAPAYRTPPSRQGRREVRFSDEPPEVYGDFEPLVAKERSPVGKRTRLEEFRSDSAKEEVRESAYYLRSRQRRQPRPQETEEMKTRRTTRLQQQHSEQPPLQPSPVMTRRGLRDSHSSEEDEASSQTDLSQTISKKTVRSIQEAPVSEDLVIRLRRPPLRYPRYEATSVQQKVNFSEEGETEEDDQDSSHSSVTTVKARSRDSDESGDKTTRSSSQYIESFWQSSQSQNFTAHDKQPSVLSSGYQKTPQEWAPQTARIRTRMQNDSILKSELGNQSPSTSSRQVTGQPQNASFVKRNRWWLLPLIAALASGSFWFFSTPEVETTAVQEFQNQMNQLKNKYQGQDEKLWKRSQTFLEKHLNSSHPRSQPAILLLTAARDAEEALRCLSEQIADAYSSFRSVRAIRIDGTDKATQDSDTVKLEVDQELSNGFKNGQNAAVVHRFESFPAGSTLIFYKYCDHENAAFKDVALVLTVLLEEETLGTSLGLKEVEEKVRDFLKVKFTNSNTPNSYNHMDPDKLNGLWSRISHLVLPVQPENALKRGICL

Albumin (Bos taurus) = Albumin (Bos taurus) (UniProt P02769); assay: compounds binding labelled BSA control protein – biochemical, small-molecule microarray, Alexa647 label, 635/667 nm fluorescence, artefact control for SMM control protein annotation, profiling panel (AID 1118); conditions: BSA-A647 binding, fluorescence 635 nm, higher = more signal;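 further: score merges 667 nm emission intensity and signal-to-noise per printed compound spot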
Albumin (Bos taurus), sequence (P02769 whole entry, looked up): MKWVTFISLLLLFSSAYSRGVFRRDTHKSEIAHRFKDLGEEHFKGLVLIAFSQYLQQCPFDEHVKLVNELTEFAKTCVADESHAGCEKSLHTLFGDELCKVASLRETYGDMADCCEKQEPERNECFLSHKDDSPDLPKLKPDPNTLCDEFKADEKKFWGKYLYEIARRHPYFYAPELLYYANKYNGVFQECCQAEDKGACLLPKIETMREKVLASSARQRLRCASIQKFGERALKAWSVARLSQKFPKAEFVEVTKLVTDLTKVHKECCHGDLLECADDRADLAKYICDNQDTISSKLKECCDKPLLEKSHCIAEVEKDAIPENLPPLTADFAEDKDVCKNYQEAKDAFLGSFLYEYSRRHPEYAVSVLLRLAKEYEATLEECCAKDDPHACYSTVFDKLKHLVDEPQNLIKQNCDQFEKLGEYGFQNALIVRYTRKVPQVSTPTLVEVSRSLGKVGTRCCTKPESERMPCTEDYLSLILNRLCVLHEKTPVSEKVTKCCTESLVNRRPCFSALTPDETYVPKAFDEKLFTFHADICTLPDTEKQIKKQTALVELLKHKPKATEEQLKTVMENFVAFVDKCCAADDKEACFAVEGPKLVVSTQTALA

[4] = probe aXIP binding to arrayed compounds – biochemical, NeuroSMM set, 635/667 nm fluorescence, primary screen (AID 1119); conditions: small-molecule microarray, higher = more signal, called active from +8 up or from −8 down;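 further: probe is the protein aXip251-270 applied at 1 µg/mL to compound-printed slides; binding of probe to printed compounds measured as 667 nm fluorescence plus signal to noise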
[5] = probe aNOTCH3 binding on compound microarray – biochemical, small-molecule microarray, 635/667 nm fluorescence, primary screen (AID 1120); conditions: higher = more signal;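 further: probe is a biotin-tagged antibody raised against NOTCH3 rather than NOTCH3 protein; score merges spot fluorescence near 667 nm with spot signal to noise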
[6] = probe aNOTCH2 binding on compound microarray – biochemical, small-molecule microarray, 635/667 nm fluorescence, primary screen (AID 1121); conditions: higher = more signal;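 further: score merges feature fluorescence read at 667 nm with its signal to noise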
[7] = molecular target: Carbonic anhydrase 2 (Homo sapiens) (UniProt P00918); assay: compounds binding carbonic anhydrase 2 – biochemical, small-molecule microarray, Alexa647-labelled CAII, profiling panel (AID 1122); conditions: CAII-A647 binding fluorescence, higher = more signal
[8] = COS7 lysate on small-molecule microarray, probe aHis, 635 nm (AID 1123); conditions: COS7 cell lysate, fluorescence, higher = more signal;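 further: z-score combines 667nm fluorescence intensity with signal-to-noise per printed compound spot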
[9] = probe aLAP1 signal on lysate-treated microarray – cell lysate, small-molecule microarray, COS7 lysate, primary screen (AID 1124); conditions: probe aLAP1, fluorescence, higher = more signal;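 further: lysate comes from COS7 cells expressing LAP1 and is applied at 0.3 µg/mL; score merges spot fluorescence near 667 nm with signal-to-noise over triplicate slides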
Sam68 (KHDRBS1) = assay: compounds binding KHDRBS1 protein – biochemical, small-molecule microarray, 635 nm fluorescence, primary screen (AID 1125); conditions: higher = more signal;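 further: score merges 667 nm channel intensity with signal to noise over triplicate slides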
[10] = test system: Chordin-like protein 2 (CHRDL2); assay: compounds binding chordin-like 2 – biochemical, small-molecule microarray, 635 nm fluorescence, primary screen (AID 1126); conditions: fluorescence 635 nm, higher = more signal;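 further: printed compound slides probed with Chrdl2 protein at 4 µg/mL for 1 h at 4 C; score merges 667 nm emission intensity with signal to noise over three replicate slides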
[11] = molecular target: Concanavalin-A (Canavalia ensiformis) (UniProt P02866); assay: compounds binding concanavalin A lectin – biochemical, small-molecule microarray, Alexa647 label, 635 nm, artefact control for SMM control protein annotation, primary screen (AID 1127); conditions: ConA-A647 binding fluorescence, higher = more signal;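 further: z combines 667 nm emission intensity with signal-to-noise across three replicate slides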
Concanavalin-A (Canavalia ensiformis), sequence (P02866 whole entry, looked up): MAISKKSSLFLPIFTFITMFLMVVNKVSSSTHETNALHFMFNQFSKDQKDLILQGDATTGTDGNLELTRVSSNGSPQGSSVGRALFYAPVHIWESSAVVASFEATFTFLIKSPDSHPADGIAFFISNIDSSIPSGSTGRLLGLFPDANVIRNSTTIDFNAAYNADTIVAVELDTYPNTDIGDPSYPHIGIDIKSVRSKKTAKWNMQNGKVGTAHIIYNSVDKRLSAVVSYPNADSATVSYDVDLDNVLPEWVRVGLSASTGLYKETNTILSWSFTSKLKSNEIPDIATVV

[12] = compounds binding Alexa647 anti-His antibody – biochemical, small-molecule microarray, 635 nm fluorescence, artefact control for SMM control protein annotation, primary screen (AID 1128); conditions: higher = more signal;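 further: score merges feature fluorescence with signal-to-noise for each printed compound spot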
[13] = test system: Human papillomavirus type 1a E7 protein (residues 1-88); assay: HPV1a E7 small-molecule binders, primary screen, biochemical, small-molecule microarray, residues 1-88, 635 nm (AID 1129); conditions: small-molecule microarray binding, fluorescence 635 nm; higher = more signal
[14] = molecular target: Focal adhesion kinase 1 (Homo sapiens) (UniProt Q05397); assay: PTK2 protein binding on printed compound slides – biochemical, small-molecule microarray, 635/667 nm fluorescence, BSA, DTT, primary screen (AID 1130); conditions: 635 nm fluorescence, higher = more signal;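 further: composite of spot emission at 667 nm and signal to noise over triplicate slides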
Focal adhesion kinase 1 (Homo sapiens), sequence (Q05397 whole entry, looked up): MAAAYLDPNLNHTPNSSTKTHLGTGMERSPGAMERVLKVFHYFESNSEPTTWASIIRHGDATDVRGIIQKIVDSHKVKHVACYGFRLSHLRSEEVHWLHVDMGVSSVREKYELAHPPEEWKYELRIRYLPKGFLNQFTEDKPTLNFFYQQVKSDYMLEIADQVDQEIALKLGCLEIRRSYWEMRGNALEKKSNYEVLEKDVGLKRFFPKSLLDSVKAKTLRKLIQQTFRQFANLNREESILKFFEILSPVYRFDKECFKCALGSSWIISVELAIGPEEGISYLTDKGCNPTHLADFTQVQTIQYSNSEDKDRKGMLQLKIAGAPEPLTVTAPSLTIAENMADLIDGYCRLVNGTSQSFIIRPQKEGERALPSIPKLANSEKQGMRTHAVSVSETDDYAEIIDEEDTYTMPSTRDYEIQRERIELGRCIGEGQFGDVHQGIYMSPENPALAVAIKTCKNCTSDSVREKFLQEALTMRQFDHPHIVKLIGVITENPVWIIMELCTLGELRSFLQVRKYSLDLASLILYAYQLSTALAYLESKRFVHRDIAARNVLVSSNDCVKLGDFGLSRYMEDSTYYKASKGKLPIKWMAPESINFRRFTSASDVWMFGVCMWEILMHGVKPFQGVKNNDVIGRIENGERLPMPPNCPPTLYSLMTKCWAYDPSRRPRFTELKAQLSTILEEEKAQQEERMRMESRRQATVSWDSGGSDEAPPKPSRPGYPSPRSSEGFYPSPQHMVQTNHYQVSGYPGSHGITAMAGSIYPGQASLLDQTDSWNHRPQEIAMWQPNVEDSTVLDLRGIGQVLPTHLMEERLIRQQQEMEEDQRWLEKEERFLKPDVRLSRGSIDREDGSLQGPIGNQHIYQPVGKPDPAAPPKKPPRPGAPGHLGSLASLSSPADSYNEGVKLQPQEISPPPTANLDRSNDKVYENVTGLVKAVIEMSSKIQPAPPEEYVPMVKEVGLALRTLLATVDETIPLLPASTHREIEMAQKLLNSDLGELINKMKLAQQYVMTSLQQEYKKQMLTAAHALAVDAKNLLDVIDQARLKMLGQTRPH

[15] = test system: Fibrinogen (Alexa647-labelled); assay: Alexa647-fibrinogen binding to printed small molecules – biochemical, small-molecule microarray, 635/667 nm fluorescence, artefact control for SMM control-protein annotation, profiling panel (AID 1131); conditions: fibrinogen-A647 binding fluorescence, higher = more signal;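 further: z-score merges 667 nm fluorescence with per-spot signal-to-noise over triplicate slides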
[16] = molecular target: Follistatin (Homo sapiens) (UniProt P19883); assay: FST protein binding to printed compounds – biochemical, small-molecule microarray, 635/667 nm fluorescence, primary screen (AID 1132); conditions: 635 nm fluorescence, higher = more signal
Follistatin (Homo sapiens), sequence (P19883 whole entry, looked up): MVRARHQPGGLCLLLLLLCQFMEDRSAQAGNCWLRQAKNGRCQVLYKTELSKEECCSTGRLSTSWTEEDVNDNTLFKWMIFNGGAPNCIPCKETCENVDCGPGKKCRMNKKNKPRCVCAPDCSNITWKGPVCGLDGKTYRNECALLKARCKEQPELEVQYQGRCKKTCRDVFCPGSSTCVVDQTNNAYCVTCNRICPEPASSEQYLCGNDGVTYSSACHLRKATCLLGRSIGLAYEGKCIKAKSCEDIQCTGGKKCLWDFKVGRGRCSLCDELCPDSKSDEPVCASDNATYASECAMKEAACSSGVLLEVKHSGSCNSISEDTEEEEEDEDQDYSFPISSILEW

[17] = molecular target: Fibroblast growth factor 2 (Homo sapiens) (UniProt P09038); assay: basic fibroblast growth factor binding to printed compounds – biochemical, small-molecule microarray, 635/667 nm fluorescence, primary screen (AID 1133); conditions: FGF2, fluorescence 635/667, higher = more signal
Fibroblast growth factor 2 (Homo sapiens), sequence (P09038 whole entry, looked up): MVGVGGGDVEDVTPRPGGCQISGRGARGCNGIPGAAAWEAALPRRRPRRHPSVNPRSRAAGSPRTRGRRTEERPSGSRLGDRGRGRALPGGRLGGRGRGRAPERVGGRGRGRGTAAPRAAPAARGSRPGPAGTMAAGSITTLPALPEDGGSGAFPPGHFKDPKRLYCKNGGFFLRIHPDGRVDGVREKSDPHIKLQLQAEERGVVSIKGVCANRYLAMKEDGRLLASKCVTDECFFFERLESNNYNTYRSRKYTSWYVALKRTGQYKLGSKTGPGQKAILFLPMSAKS

[18] = JC-1 mitochondrial potential readout, lung cancer cells – cell-based, A549, JC-1 fluorescence, basal, 24 h, 100 nL, profiling panel (AID 1138); conditions: higher = more signal;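 further: A549 lung adenocarcinoma cells under basal conditions with no added stimulus; test concentration not given here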

For `C=C(/C(=C/C[C@H](OC(=O)c1ccncc1)c1cccc(OCCO)c1)c1cc(C(=O)OC)ccc1OC)C(C)C`, the composite z-score [1] was -0.0035, the composite z-score [2] was 0.0866 and the composite z-score [3] was -0.142. For the same compound, the composite z-score (Albumin (Bos taurus)) was -0.768, the composite Z-score [4] was 0.415 (inactive) and the composite z-score [5] was -0.16. The composite z-score [6] was -0.12, the composite z-score [7] was 0.47 and the composite z-score [8] was 0.239. The composite z-score [9] was 0.11, the composite z-score (Sam68 (KHDRBS1)) was 1.12 and the composite z-score [10] was -1.23. The composite z-score [11] was 0.505, the composite z-score [12] was -0.538 and the composite z-score [13] was 0.101. The composite z-score [14] was 0.72, the composite z-score [15] was -0.188 and the composite z-score [16] was -0.0075. For the same compound, the composite z-score [17] was 0.266 and the z-score [18] was 2.

`C=C(COC)C(=O)CC[C@H](OC(=O)c1ccccc1-c1ccccc1C(=O)O)c1ccccc1OCCO` showed a composite z-score [1] of 0.267, a composite z-score [2] of 0.0707 and a composite z-score [3] of 0.423. For the same compound, the composite z-score (Albumin (Bos taurus)) was -0.714, the composite Z-score [4] was 1.42 (inactive) and the composite z-score [5] was -0.0881. It also gave a composite z-score [6] of -0.126, a composite z-score [7] of 0.59 and a composite z-score [8] of 0.125. It also gave a composite z-score [9] of 0.283, a composite z-score (Sam68 (KHDRBS1)) of 0.452 and a composite z-score [10] of -0.0006. It also gave a composite z-score [11] of 0.7, a composite z-score [12] of -0.307 and a composite z-score [13] of 0.536. The composite z-score [14] was -0.203, the composite z-score [15] was -0.591 and the composite z-score [16] was 0.905. For the same compound, the composite z-score [17] was 0.855 and the z-score [18] was 0.904.

`C=C(C1=CCN(S(=O)(=O)c2ccc(C)cc2)C1)[C@@H](OC(C)=O)[C@@H]1CCCN1S(=O)(=O)c1ccccc1[N+](=O)[O-]` showed a composite z-score [1] of 0.0469, a composite z-score [2] of 0.353 and a composite z-score [3] of 0.156. For the same compound, the composite z-score (Albumin (Bos taurus)) was -1.41, the composite Z-score [4] was -0.0256 (inactive) and the composite z-score [5] was -0.127. The composite z-score [6] was -0.194, the composite z-score [7] was 0.139 and the composite z-score [8] was 0.586. For the same compound, the composite z-score [9] was -0.273, the composite z-score (Sam68 (KHDRBS1)) was -0.339 and the composite z-score [10] was -0.486. The composite z-score [11] was -1.53, the composite z-score [12] was 0.0491 and the composite z-score [13] was 0.128. For the same compound, the composite z-score [14] was 0.137, the composite z-score [15] was -1.38 and the composite z-score [16] was -0.273. For the same compound, the composite z-score [17] was -0.343 and the z-score [18] was 1.7.

Compound `C=CCNC(=O)[C@@H]1[C@H]2C(=O)O[C@H](c3ccccc3)[C@H](c3ccccc3)N2[C@H](c2ccc(O)cc2)[C@@]12C(=O)Nc1ccccc12` has a composite z-score [1] of 0.0756, a composite z-score [2] of 0.955 and a composite z-score [3] of -0.0205. The composite z-score (Albumin (Bos taurus)) was -0.989, the composite Z-score [4] was 0.0737 (inactive) and the composite z-score [5] was -0.246. The composite z-score [6] was -0.22, the composite z-score [7] was 0.55 and the composite z-score [8] was 1.12. The composite z-score [9] was 0.324, the composite z-score (Sam68 (KHDRBS1)) was 0.502 and the composite z-score [10] was -0.939. For the same compound, the composite z-score [11] was 0.516, the composite z-score [12] was -0.391 and the composite z-score [13] was -0.227. For the same compound, the composite z-score [14] was 0.394, the composite z-score [15] was -0.0121 and the composite z-score [16] was 0.981. The composite z-score [17] was 0.143 and the z-score [18] was 0.715.

In the case of `C=C(COC)/C(=C/C[C@H](OC(C)=O)c1cccc(OCCO)c1)c1cc(C(=O)OC)ccc1OC`, the composite z-score [1] is reported as -0.0146, the composite z-score [2] is reported as -0.201 and the composite z-score [3] is reported as 0.188. The composite z-score (Albumin (Bos taurus)) was -0.169, the composite Z-score [4] was 0.211 (inactive) and the composite z-score [5] was -0.0414. It also gave a composite z-score [6] of -0.0649, a composite z-score [7] of 0.656 and a composite z-score [8] of 0.193. The composite z-score [9] was -0.219, the composite z-score (Sam68 (KHDRBS1)) was 0.705 and the composite z-score [10] was 1.25. The composite z-score [11] was -0.0821, the composite z-score [12] was 0.349 and the composite z-score [13] was -0.131. For the same compound, the composite z-score [14] was -0.402, the composite z-score [15] was -0.488 and the composite z-score [16] was 1.51. The composite z-score [17] was 1.4 and the z-score [18] was -0.0205.

Compound `CN(C)CCCC[C@@H]1NC(=O)[C@@H]2C[C@H](C(=O)NCCCCCNC(=O)CS)[C@H](c3cccc(OCCO)c3)N2C1=O` has a composite z-score [1] of 0.213, a composite z-score [2] of -0.255 and a composite z-score [3] of -0.304. For the same compound, the composite z-score (Albumin (Bos taurus)) was 0.786, the composite Z-score [4] was 1.6 (inactive) and the composite z-score [5] was -0.15. It also gave a composite z-score [6] of -0.167, a composite z-score [7] of 0.82 and a composite z-score [8] of 0.356. It also gave a composite z-score [9] of 0.303, a composite z-score (Sam68 (KHDRBS1)) of 0.528 and a composite z-score [10] of 0.728. For the same compound, the composite z-score [11] was 0.65, the composite z-score [12] was 2.04 and the composite z-score [13] was 0.05. The composite z-score [14] was 0.387, the composite z-score [15] was 0.119 and the composite z-score [16] was 1.49. The composite z-score [17] was 1.65 and the z-score [18] was 0.43.

With `O=C1c2ccccc2[C@](Cc2ccccc2I)(C(=O)O)[C@H](c2ccc(CO)cc2)N1Cc1ccccc1Cl` the composite z-score [1] was -0.189, the composite z-score [2] was 0.195 and the composite z-score [3] was 0.957. For the same compound, the composite z-score (Albumin (Bos taurus)) was 0.953, the composite Z-score [4] was 1.61 (inactive) and the composite z-score [5] was -0.014. The composite z-score [6] was -0.0633, the composite z-score [7] was 0.608 and the composite z-score [8] was 2.24. It also gave a composite z-score [9] of 1.07, a composite z-score (Sam68 (KHDRBS1)) of 1.3 and a composite z-score [10] of -0.912. For the same compound, the composite z-score [11] was 0.944, the composite z-score [12] was 1.99 and the composite z-score [13] was 1.19. The composite z-score [14] was 1.04, the composite z-score [15] was -0.113 and the composite z-score [16] was 0.0645. For the same compound, the composite z-score [17] was -0.354 and the z-score [18] was 0.712.

Compound `C=C(C(=O)CC[C@@H](OC(C)=O)c1ccccc1OCCO)C(C)C` has a composite z-score [1] of -0.153, a composite z-score [2] of -0.0783 and a composite z-score [3] of 0.495. For the same compound, the composite z-score (Albumin (Bos taurus)) was -0.952, the composite Z-score [4] was 0.222 (inactive) and the composite z-score [5] was -0.0647. It also gave a composite z-score [6] of -0.167, a composite z-score [7] of 0.664 and a composite z-score [8] of -0.152. The composite z-score [9] was -0.0507, the composite z-score (Sam68 (KHDRBS1)) was -0.247 and the composite z-score [10] was -0.38. It also gave a composite z-score [11] of -0.779, a composite z-score [12] of 0.138 and a composite z-score [13] of -1.28. It also gave a composite z-score [14] of -0.485, a composite z-score [15] of -0.314 and a composite z-score [16] of 0.164. For the same compound, the composite z-score [17] was 0.398 and the z-score [18] was 1.29.
